Screen size: about 5,500 compounds; about 2,000 (36%) were called active. Another 18% or so got no clear call; they are omitted. No stated cut-off is given here; in the data, active means normalized growth mostly below about 0.91 (no sharp cut-off); inconclusive means no clear call, values can overlap the other calls; inactive means mostly above about 0.92. The list shows a part of the results.
Assay: chemical genetic growth profiling, strain panel (AID 1159580);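 further: tested at 20 µM; growth read once vehicle control cultures reached saturation at 30 °C; 1 = growth at the plate median or of vehicle wells; lower values mean less growth of the strain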
Settings: growth OD

Measured: normalized growth

CCC(C)C(=O)O[C@H]1[C@H](O)C2C(CN3CC(C)CCC3[C@@]2(C)O)C2C[C@]34O[C@]5(O)C(OC(=O)C(C)(O)CC)CC[C@@]3(C)C5C(OC(C)=O)[C@@H](OC(C)=O)C4[C@@]21O (stereo partly specified)
inactive: S. cerevisiae deletion strains, locus YKL009W, strain mrt4, active compounds read low 1.01 | S. cerevisiae deletion strains, locus YKL068W, active compounds read low 1.01 | S. cerevisiae deletion strains, locus YKL085W, strain MDH1 (second series), active compounds read low 1.03 | S. cerevisiae deletion strains, locus YKL085W, strain MDH1, active compounds read low 1.03 | S. cerevisiae deletion strains, locus YKL160W, strain elf1, active compounds read low 1.04 | S. cerevisiae deletion strains, locus YKL190W, strain CNB1, active compounds read low 1 | S. cerevisiae deletion strains, locus YKR001C, strain vps1, active compounds read low 0.983 | S. cerevisiae deletion strains, locus YKR026C, strain gcn3, active compounds read low 1.01 | S. cerevisiae deletion strains, locus YKR091W, strain srl3, active compounds read low 1.02 | S. cerevisiae deletion strains, locus YLL001W, strain dnm1, active compounds read low 1.02 | S. cerevisiae deletion strains, locus YLL026W, active compounds read low 1.01 | S. cerevisiae deletion strains, locus YLL041C, strain sdh2, active compounds read low 1.04 | S. cerevisiae deletion strains, locus YLR027C, strain aat2, active compounds read low 1.02 | S. cerevisiae deletion strains, locus YLR039C, strain RIC1, active compounds read low 1.02 | S. cerevisiae deletion strains, locus YLR058C, strain SHM2, active compounds read low 1.01 | S. cerevisiae deletion strains, locus YLR102C, strain apc9, active compounds read low 0.995 | S. cerevisiae deletion strains, locus YLR113W, strain HOG1, active compounds read low 0.983 | S. cerevisiae deletion strains, locus YLR221C, strain rsa3, active compounds read low 1.01 | S. cerevisiae deletion strains, locus YLR258W, strain gsy2, active compounds read low 1.01 | S. cerevisiae deletion strains, locus YLR262C, strain YPT6 (second series), active compounds read low 1.02 | S. cerevisiae deletion strains, locus YLR262C, strain YPT6, active compounds read low 1.05 | S. cerevisiae deletion strains, locus YLR268W, strain sec22, active compounds read low 0.984 | S. cerevisiae deletion strains, locus YLR320W, strain mms22, active compounds read low 1.02 | S. cerevisiae deletion strains, locus YLR330W, strain CHS5, active compounds read low 1.01 | S. cerevisiae deletion strains, locus YLR342W, strain FKS1 (second series), active compounds read low 1 | S. cerevisiae deletion strains, locus YLR342W, strain FKS1, active compounds read low 1.01 | S. cerevisiae deletion strains, locus YLR357W, strain rsc2, active compounds read low 1.01 | S. cerevisiae deletion strains, locus YLR370C, strain arc18, active compounds read low 1.03 | S. cerevisiae deletion strains, locus YLR371W, strain rom2, active compounds read low 0.984 | S. cerevisiae deletion strains, locus YLR384C, strain iki3, active compounds read low 1.02 | S. cerevisiae deletion strains, locus YLR418C, strain cdc73, active compounds read low 0.994 | S. cerevisiae deletion strains, locus YML016C, strain PPZ1, active compounds read low 1.01 | S. cerevisiae deletion strains, locus YML032C, strain rad52, active compounds read low 0.989 | S. cerevisiae deletion strains, locus YML120C, strain ndi1, active compounds read low 1.01 | S. cerevisiae deletion strains, locus YML124C, strain tub3, active compounds read low 0.981 | S. cerevisiae deletion strains, locus YMR058W, strain fet3, active compounds read low 1.02 | S. cerevisiae deletion strains, locus YMR078C, strain ctf18, active compounds read low 0.986 | S. cerevisiae deletion strains, locus YMR125W, strain sto1, active compounds read low 1.02 | S. cerevisiae deletion strains, locus YMR129W, active compounds read low 1.02 | S. cerevisiae deletion strains, locus YMR205C, strain PFK2, active compounds read low 1.03 | S. cerevisiae deletion strains, locus YMR223W, strain ubp8, active compounds read low 0.985 | S. cerevisiae deletion strains, locus YMR231W, strain pep5, active compounds read low 1.02 | S. cerevisiae deletion strains, locus YMR263W, strain SAP30, active compounds read low 1 | S. cerevisiae deletion strains, locus YMR307W, strain GAS1, active compounds read low 1.02 | S. cerevisiae deletion strains, locus YNL067W, strain RPL9B, active compounds read low 1.02 | S. cerevisiae deletion strains, locus YNL071W, strain lat1, active compounds read low 1.03 | S. cerevisiae deletion strains, locus YNL128W, strain TEP1, active compounds read low 1.01 | S. cerevisiae deletion strains, locus YNL153C, strain GIM3, active compounds read low 1.01 | S. cerevisiae deletion strains, locus YNL183C, strain NPR1, active compounds read low 0.99 | S. cerevisiae deletion strains, locus YNL209W, strain ssb2, active compounds read low 1.02 | S. cerevisiae deletion strains, locus YNL233W, strain BNI4, active compounds read low 1.01 | S. cerevisiae deletion strains, locus YNL248C, strain rpa49, active compounds read low 1.08 | S. cerevisiae deletion strains, locus YNL250W, strain rad50, active compounds read low 0.984 | S. cerevisiae deletion strains, locus YNL271C, strain bni1, active compounds read low 0.982 | S. cerevisiae deletion strains, locus YNL298W, strain CLA4, active compounds read low 0.991 | S. cerevisiae deletion strains, locus YNL307C, strain MCK1, active compounds read low 0.994 | S. cerevisiae deletion strains, locus YNL322C, strain KRE1 (second series), active compounds read low 1.02 | S. cerevisiae deletion strains, locus YNL322C, strain KRE1, active compounds read low 1.01 | S. cerevisiae deletion strains, locus YNR049C, strain mso1, active compounds read low 1 | S. cerevisiae deletion strains, locus YNR052C, strain pop2, active compounds read low 1 | S. cerevisiae deletion strains, locus YOL006C, strain TOP1, active compounds read low 1.01 | S. cerevisiae deletion strains, locus YOL012C, strain htz1 0.797 | S. cerevisiae deletion strains, locus YOL147C, strain pex11, active compounds read low 0.994 | S. cerevisiae deletion strains, locus YOR001W, strain rrp6, active compounds read low 0.998 | S. cerevisiae deletion strains, locus YOR061W, strain CKA2, active compounds read low 1.01 | S. cerevisiae deletion strains, locus YOR069W, strain VPS5, active compounds read low 1.01 | S. cerevisiae deletion strains, locus YOR070C, strain gyp1, active compounds read low 1.03 | S. cerevisiae deletion strains, locus YOR080W, strain dia2, active compounds read low 1.04 | S. cerevisiae deletion strains, locus YOR083W, strain WHI5, active compounds read low 1.04 | S. cerevisiae deletion strains, locus YOR106W, strain vam3, active compounds read low 1.06 | S. cerevisiae deletion strains, locus YOR136W, strain idh2, active compounds read low 0.984 | S. cerevisiae deletion strains, locus YOR144C, strain elg1, active compounds read low 0.996 | S. cerevisiae deletion strains, locus YOR184W, strain ser1, active compounds read low 0.982 | S. cerevisiae deletion strains, locus YOR231W, strain MKK1, active compounds read low 0.992 | S. cerevisiae deletion strains, locus YOR265W, strain rbl2, active compounds read low 0.998 | S. cerevisiae deletion strains, locus YOR270C, strain vph1, active compounds read low 1.11 | S. cerevisiae deletion strains, locus YOR290C, strain snf2, active compounds read low 1.06 | S. cerevisiae deletion strains, locus YOR316C, strain cot1, active compounds read low 0.99 | S. cerevisiae deletion strains, locus YPL051W, strain arl3, active compounds read low 1.01 | S. cerevisiae deletion strains, locus YPL055C, strain LGE1, active compounds read low 1.02 | S. cerevisiae deletion strains, locus YPL078C, strain atp4, active compounds read low 1.05 | S. cerevisiae deletion strains, locus YPL106C, strain sse1, active compounds read low 0.995 | S. cerevisiae deletion strains, locus YPL240C, strain hsp82, active compounds read low 1.01 | S. cerevisiae deletion strains, locus YPL241C, strain CIN2, active compounds read low 0.988 | S. cerevisiae deletion strains, locus YPL256C, strain CLN2, active compounds read low 1.04 | S. cerevisiae deletion strains, locus YPR119W, strain clb2, active compounds read low 0.984 | S. cerevisiae deletion strains, locus YPR141C, strain kar3, active compounds read low 0.987 | S. cerevisiae deletion strains, locus YPR163C, strain tif3, active compounds read low 0.99 | S. cerevisiae deletion strains, locus YPR167C, strain met16, active compounds read low 0.974 | S. cerevisiae deletion strains, strain wtn01, active compounds read low 0.991 | S. cerevisiae strains, strain wild type, active compounds read low 1

Reference: PubChem BioAssay AID1159580 (chemical genetic matrix, 2015)
